{"source": "ChEMBL document CHEMBL4513216", "about": "“Probing the Open Global Health Chemical Diversity Library for Multistage-Active Starting Points for Next-Generation Antimalarials” (ACS Infect Dis, 2020)", "note": "About 2,700 (4%) of roughly 68,000 compounds showed an effect of 50% or more. The list comes from a sample in which strong results are over-represented; it also holds similar structures and randomly drawn compounds.", "data": [{"tested_on": "Plasmodium berghei", "assay": "Screen against P. berghei liver stage (PbLuc), transformed with Luciferase, at 2uM", "type": "functional, HepG2", "details": "tested at 2 uM", "units": {"INHIBITION": "%"}, "values": [{"smiles": "CCOC(=O)NC(CNC(=O)c1ccccn1)CC(C)C", "note": "(stereo not drawn)", "INHIBITION": -15.54}, {"smiles": "COc1ncccc1C(=O)N1CCC(Nc2ccc(C)nn2)CC1", "INHIBITION": 62.13}, {"smiles": "CN(C1CCN(C(=O)NCCc2ccc(F)cc2F)CC1)S(C)(=O)=O", "INHIBITION": 8.56}, {"smiles": "Cc1cc(-c2nnn(CCNS(C)(=O)=O)n2)ccc1F", "INHIBITION": 69.72}, {"smiles": "CC(=O)N1CC2(CCCCN2Cc2ccc(Cl)cc2)Cc2ccccc21", "note": "(stereo not drawn)", "INHIBITION": -31.86}, {"smiles": "COCc1ncc(CN2CCC3(CCNC(=O)CC3)CC2)cn1", "INHIBITION": 53.55}, {"smiles": "Cc1ccccc1N1CCN(C(=O)CCc2nncn2C)C(C)C1", "note": "(stereo not drawn)", "INHIBITION": -38.81}, {"smiles": "CCNC(=O)CNC(=O)c1nc(C2CC2)n(-c2ccccc2Cl)n1", "INHIBITION": 13.01}, {"smiles": "Cn1cc2c(n1)C(CNC1CCOCC1)OCC2", "note": "(stereo not drawn)", "INHIBITION": -10.78}, {"smiles": "O=C(NCCn1cccn1)c1nnc2ccccc2n1", "INHIBITION": 7.42}, {"smiles": "CCc1cnc(CN(C(C)=O)C2CCN(CCc3cnn(C)c3)C2)o1", "note": "(stereo not drawn)", "INHIBITION": 1.61}, {"smiles": "CCN(CC)C[C@H]1CN2CC[C@H]1C[C@@H]2CNC(=O)c1ccco1", "INHIBITION": 31.07}, {"smiles": "CN(C)CC(=O)N1Cc2ncn(C)c2C(COCC2CCOCC2)C1", "note": "(stereo not drawn)", "INHIBITION": 6.8}, {"smiles": "CCC(C)c1noc(C2CCN(C(=O)c3cccnc3)CC2)n1", "note": "(stereo not drawn)", "INHIBITION": -59.73}, {"smiles": "O=C(CN1CCCC1CC(=O)c1ccccc1)NCc1ccccn1", "note": "(stereo not drawn)", "INHIBITION": -47.19}, {"smiles": "CCS(=O)(=O)N1CCC(c2nnc(C(F)(F)F)o2)CC1", "INHIBITION": 14.97}, {"smiles": "COC(=O)C(CNC(=O)Nc1nncs1)Cc1cccc(C)c1", "note": "(stereo not drawn)", "INHIBITION": 12.17}, {"smiles": "CCc1c(C(=O)N2CCN(C)[C@@H]3CS(=O)(=O)C[C@@H]32)[nH]c2ccccc12", "INHIBITION": 65.3}, {"smiles": "Cc1cc(C(=O)O)c2c(Br)cccc2n1", "INHIBITION": -34.12}, {"smiles": "CC(C)(O)CCc1ccc(C(=O)NCC2CCCOC2)cc1", "note": "(stereo not drawn)", "INHIBITION": 42.27}, {"smiles": "CC(C)c1nn(C)c(Cl)c1CNCc1ccc2c(c1)OCCO2", "INHIBITION": 8.37}, {"smiles": "CN1CCN(Cc2cnc(S(=O)(=O)CC3CC3)n2CC2CCCO2)CC1", "note": "(stereo not drawn)", "INHIBITION": 1.8}, {"smiles": "CN(C)c1ccc(CN(CCCn2ccnc2)Cc2c[nH]cn2)cc1", "INHIBITION": 18.15}, {"smiles": "Cc1nn(C)c(N2CCOCC2)c1CNCc1ccc(CO)c(F)c1", "INHIBITION": 63.05}, {"smiles": "Cc1ccc(C)c(OC2CCN(C(=O)c3ccc(C)[nH]c3=O)CC2)c1", "INHIBITION": 54.85}, {"smiles": "C=C(C)COc1ccccc1CN1CCCC(C(=O)NCCCO)C1", "note": "(stereo not drawn)", "INHIBITION": -25.95}, {"smiles": "CCN1C(=O)C(c2ccccc2)CC12CCN(CCO)CC2", "note": "(stereo not drawn)", "INHIBITION": 21.06}, {"smiles": "CCn1c(CC2CCN(S(=O)(=O)c3cccc(C)c3)CC2)nn(C)c1=O", "INHIBITION": 38.96}, {"smiles": "CC(C)C(=O)N1CCC2(CN(CC3CCCC3)C2)C1", "INHIBITION": 0.32}, {"smiles": "CN(C)CCN1CC2(CCN(C(=O)c3cnccn3)CC2)OC1=O", "INHIBITION": -48.69}, {"smiles": "CC(C)c1nnc2n1CCN(C(=O)c1cccc(C(F)(F)F)c1)C2", "INHIBITION": 15.31}, {"smiles": "O=C(NCc1ccccc1OCC1CC1)C1CCOC1", "note": "(stereo not drawn)", "INHIBITION": 14.82}, {"smiles": "CCC(C)Oc1ccc(CNCCc2c[nH]cn2)cc1Cl", "note": "(stereo not drawn)", "INHIBITION": 12.15}, {"smiles": "COc1c(CNC(c2ccccc2)c2ccc(F)cc2)c(C)nn1C", "note": "(stereo not drawn)", "INHIBITION": 13.67}, {"smiles": "Cc1c(-c2cnn(C)c2)nc(N)c(C#N)c1-c1ccc(CO)o1", "INHIBITION": 55.7}, {"smiles": "Cc1cnn(CC(C)NCc2ccc(OCc3cccnc3)cc2)c1", "note": "(stereo not drawn)", "INHIBITION": 16.18}, {"smiles": "O=C(Cn1cc(-n2cccc2)cn1)NCC1CCC1", "INHIBITION": -28.99}, {"smiles": "CC(C)(O)CCc1cccc(C(=O)NCCC2=CSC3=NCCCN23)c1", "INHIBITION": 9.51}, {"smiles": "CCOCc1nnc(NCc2cccc(C)c2)o1", "INHIBITION": 55.39}, {"smiles": "c1ccc2c(c1)nc1n2[C@@H](CNCc2nccs2)COC1", "INHIBITION": 24.64}, {"smiles": "O=C(Cc1ccccc1)N1CCC(c2nnc(-c3ccccn3)o2)CC1", "INHIBITION": 11.53}, {"smiles": "CN(C(=O)Nc1nncs1)C1CCN(c2ccccc2Cl)C1=O", "note": "(stereo not drawn)", "INHIBITION": 2.06}, {"smiles": "CCOc1ncccc1CNCc1c(C(C)C)nn(C)c1N(C)C", "INHIBITION": 74.35}, {"smiles": "CC(O)CN1CCC(CNCc2cccc(C(F)(F)F)c2)CC1", "note": "(stereo not drawn)", "INHIBITION": -32.84}, {"smiles": "Cn1cnc2c1CCN(CC(=O)N(Cc1ccccc1F)C1CC1)C2", "INHIBITION": 18.99}, {"smiles": "O=C([C@@H]1C[C@@H]2CCN(CCc3ccccc3)C[C@H]2O1)N1CCCC1", "INHIBITION": 14.94}, {"smiles": "O=C(c1cscn1)N1CC[C@@H]2[C@@H]1CCN2c1ccccn1", "INHIBITION": 36.03}, {"smiles": "O=C(c1ccc(Cl)o1)N1CCCC(c2cc(C(F)(F)F)[nH]n2)C1", "note": "(stereo not drawn)", "INHIBITION": -102.06}, {"smiles": "Cc1ccc(N2C[C@H]3OCC[C@H]3[C@H](C(=O)NCc3ccco3)C2)nn1", "INHIBITION": 65.78}, {"smiles": "Cc1cc(=O)[nH]c(=O)n1COCCOCc1ccccc1", "INHIBITION": 30.48}, {"smiles": "O=C(Nc1nnn[nH]1)c1ccc(I)c(F)c1", "INHIBITION": 15.2}, {"smiles": "Cc1ccccc1SC1CCN(C(=O)C2[C@H]3CNC[C@@H]23)CC1", "note": "(stereo partly drawn)", "INHIBITION": 2.49}, {"smiles": "COC1COC2(CCN(Cc3ccccc3C)CC2)C1", "note": "(stereo not drawn)", "INHIBITION": 27.65}, {"smiles": "CCOCC1CCN(C(=O)C(c2ccccc2F)N(C)C)CC1", "note": "(stereo not drawn)", "INHIBITION": -45.44}, {"smiles": "CC(C)N(C(=O)CCc1cccc(F)c1)C1CCOCC1", "INHIBITION": -7.16}, {"smiles": "Cc1cccc(CCC(=O)Nc2ccnn2C2CCS(=O)(=O)C2)c1", "note": "(stereo not drawn)", "INHIBITION": 62.13}, {"smiles": "CCN(Cc1cccc(C)c1)Cn1nc(C)c2c(C)onc2c1=O", "INHIBITION": -1.02}, {"smiles": "CS(=O)(=O)CCCNC1(c2ccc(Br)cc2)CCC1", "INHIBITION": 55.36}, {"smiles": "COCC1CC2(CCN(C(=O)c3ccccc3C)CC2)CN1C(C)C", "note": "(stereo not drawn)", "INHIBITION": 24.86}, {"smiles": "CCOCC1CN(C(=O)c2ccncn2)Cc2cnn(CC)c21", "note": "(stereo not drawn)", "INHIBITION": 4.99}, {"smiles": "Cc1cc(C(=O)N2CCCS2(=O)=O)c(C)o1", "INHIBITION": -15.41}, {"smiles": "NC(=O)C(NC(=O)COC1CCCCC1)c1ccccc1", "note": "(stereo not drawn)", "INHIBITION": 35.94}, {"smiles": "O=C(NCCOC1CCCC1)c1ccc(-c2ccco2)[nH]c1=O", "INHIBITION": -40.62}, {"smiles": "CCC(=O)N1CCN(c2nc(C)nc3c(C)nn(C)c23)CC1", "INHIBITION": 13.72}, {"smiles": "c1nc(N2CCCC(Cn3cncn3)C2)c2ccsc2n1", "note": "(stereo not drawn)", "INHIBITION": -1.74}, {"smiles": "CCc1ccc(CCC(=O)N2CCOCC2c2ncon2)cc1", "note": "(stereo not drawn)", "INHIBITION": -45.23}, {"smiles": "CC(C)N1CCC(CC(=O)N2CCN(Cc3nccn3C)CC2)CC1", "INHIBITION": 29.41}, {"smiles": "CC(C)CCOCCNC(=O)Nc1ccc(F)c(C(N)=O)c1", "INHIBITION": -24.7}]}]}
